Source: PubChem
Only some compounds are listed: those with a hit (about 18% of all), similar ones and a draw of the others.
TDP1 cell noCPT: qHTS for Inhibitors of human tyrosyl-DNA phosphodiesterase 1 (TDP1): qHTS in cells in absence of CPT. AID 686978, 2013. Potency, µM (doses to about 46.2 µM), without a hit: at the highest dose activity change, negative = growth inhibition, actives largely listed as inhibitors. 420,000 tested, 15% active. DT40 Tdp1-/- hTDP1 cells, no CPT, ATP luminescence, 48 h; also: potency is read from the fitted curve at half-maximal effect; nearly all actives have a fitted effect of over 55% in size
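Growth kinetics read by CellTiter-Glo luminescence after ≥48 hr at 37 °C. Cells: DT40 Tdp1-/- stably carrying human TDP1, 400 per well, compound exposure in the absence of CPT (DMSO vehicle).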
IL1B secr inh: blocks inflammasome-driven IL-1 beta release. THP-1 LPS/ATP IL-1B secretion, AlphaLISA, 16 h; hits give low values. activity change, % at 57.5 µM. 360,000 tested, 4.7% active. AID 743279; in the data active = activity change below about -50%; inconclusive = mostly about -30% to -49%
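Secreted IL-1B measured by AlphaLISA bead assay after 16 h compound exposure of THP-1 cells; compounds (final up to 57.5 uM) added 1 h before LPS (250 ng/mL) and ATP (1.25 mM) stimulation; lower signal means less secretion.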
DT40 TDP1 CPT: growth inhibition of DT40 Tdp1-/-;hTDP1 cells with camptothecin (screen for TDP1 inhibitors); chicken DT40 Tdp1-/-;hTDP1 cells + 20 nM CPT, ATP luminescence, 48 h; Potency, µM (titrated, usually from 46.2 µM), for the others: top-dose activity change, negative = growth inhibition, most hits filed as inhibitors; 420,000 tested, 12% active; also: potency is read from the fitted curve at half-maximal effect; nearly all actives have a fitted effect of over 55% in size
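Chicken DT40 Tdp1-/- cells complemented with human TDP1, 400 cells/well, exposed to compounds plus 20 nM camptothecin for at least 48 h at 37 C; viability read as ATP content by CellTiter-Glo luminescence.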
CtBP-E1A inh: inhibitors of CtBP/E1A interaction | AlphaScreen GST-E1A/His-CtBP binding, 1536-well; hits give low values | activity change, % (test concentration not listed) | 340,000 tested, 0.49% active | AID 651724; in the data active = activity change below about -65%; inconclusive = mostly about -30% to -63%
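Steps: dispense buffer (Tris pH 8.0, NaCl 300 mM, TCEP 1 mM, BSA, Tween 20); add 5X protein mix (GST-E1A, His-CtBP, 125 nM each); pin 23 nL compound; 2 h at 37 °C, dark; add 5X beads (50 ug/mL); 1 h; read.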
Six1-Eya2 blk: inhibitors of human Six1/Eya2 interaction. activity change, % (no concentration beside the values). AlphaScreen GST-Six1/His-Eya2 binding, biochemical; hits give low values. 360,000 tested, 0.56% active; in the data active = activity change below about -65%; inconclusive = mostly about -30% to -63%
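Six1/Eya2 binding was read as AlphaScreen signal after compounds were pinned into GST-Six1 plus His-tagged Eya2 (5X stock 250/500 nM) in pH 8.0 Tris/NaCl/TCEP buffer, beads added, then incubated 1 h, 37 C, dark.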
TDP1 inh: blocks human tyrosyl-DNA phosphodiesterase 1 | Q9NUW8 | recombinant TDP1, AlphaScreen DNA substrate cleavage | Potency, µM (highest dose often 130 µM), inactives show at the top dose activity change, negative = inhibition, usual class: inhibitors | 350,000 tested, 0.28% active; also: potency is read from the fitted curve at half-maximal effect; nearly all actives have a fitted effect of over 40% in size
Target sequence (Q9NUW8 whole entry, looked up): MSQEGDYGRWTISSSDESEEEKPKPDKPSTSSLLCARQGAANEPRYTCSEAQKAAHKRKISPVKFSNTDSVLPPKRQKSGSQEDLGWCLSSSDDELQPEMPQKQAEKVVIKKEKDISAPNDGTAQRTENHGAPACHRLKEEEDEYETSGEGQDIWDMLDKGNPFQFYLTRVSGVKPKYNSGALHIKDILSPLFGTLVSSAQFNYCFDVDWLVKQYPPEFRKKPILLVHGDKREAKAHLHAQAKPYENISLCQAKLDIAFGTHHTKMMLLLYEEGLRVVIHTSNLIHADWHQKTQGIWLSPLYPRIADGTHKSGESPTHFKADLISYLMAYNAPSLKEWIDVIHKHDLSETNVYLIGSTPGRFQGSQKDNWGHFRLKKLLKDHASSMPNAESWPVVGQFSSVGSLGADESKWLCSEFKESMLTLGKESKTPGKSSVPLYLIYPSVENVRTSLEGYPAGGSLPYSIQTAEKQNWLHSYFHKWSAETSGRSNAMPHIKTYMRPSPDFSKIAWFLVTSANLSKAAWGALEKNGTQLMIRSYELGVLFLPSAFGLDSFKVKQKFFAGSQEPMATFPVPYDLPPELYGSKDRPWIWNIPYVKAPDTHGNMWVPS
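Recombinant E. coli-expressed Tdp1 (1 nM) preincubated with compound 15 min at RT, then 5'-biotin/3'-phosphotyrosine-FITC DNA substrate (15 nM) added for 5 min. AlphaScreen beads (10 ug/ml) added, 10 min RT; tyrosine-FITC cleavage read as signal loss.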
The depositor's hits bear a star. Unless noted, calls follow the shape of the dose curve; as a rule, active = well fitted curve in the direction sought with a large enough effect; inconclusive = small, poorly fitted or top-dose-only effect, or another doubt; inactive = no such curve, though single readings can be large; an effect the other way counts as inactive or inconclusive. % is scaled to controls: 0 for no effect and ±100 for the full control effect.

For CCN(Cc1ccccc1)C(=O)COC(=O)c1cnc(C)cn1 the results were TDP1 cell noCPT -0.3%, IL1B secr inh 0.0, DT40 TDP1 CPT -6.0%, CtBP-E1A inh 6.9, Six1-Eya2 blk -4.7 and TDP1 inh -3.5%.
For CCOC(=O)C1=C(COC(=O)CCOc2ccccc2)NC(=O)NC1C (stereo unspecified) the results were TDP1 cell noCPT 23.1µM*, IL1B secr inh 4.8, DT40 TDP1 CPT 23.1µM*, CtBP-E1A inh -11.9, Six1-Eya2 blk inconclusive and TDP1 inh 0.9%.
Screening NC(=O)C1CCN(C(=O)CN2C(=O)c3ccccc3S2(=O)=O)CC1 returned TDP1 cell noCPT 3.0%, IL1B secr inh 0.7, DT40 TDP1 CPT -28.1%, CtBP-E1A inh 6.6 and Six1-Eya2 blk 5.2.
Screening COCCn1nnnc1C(C(C)C)N(Cc1ccccc1)Cc1cc2cc(OC)ccc2[nH]c1=O (stereo unspecified) returned TDP1 cell noCPT 16.4µM*, IL1B secr inh -55.8*, DT40 TDP1 CPT inconclusive, CtBP-E1A inh -2.3, Six1-Eya2 blk -4.9 and TDP1 inh 4.7%.
Screening C[C@H](NC(N)=O)C(=O)Nc1ccc(N2CCOCC2)c(S(=O)(=O)Nc2ccc(Cl)cc2)c1 returned TDP1 cell noCPT inconclusive, IL1B secr inh -0.6, DT40 TDP1 CPT 20.6µM*, CtBP-E1A inh 1.1, Six1-Eya2 blk 0.7 and TDP1 inh 2.8%.
Screening Cc1nc(-c2ccc(S(=O)(=O)N(C)Cc3ccccc3)cc2)co1 returned TDP1 cell noCPT 20.6µM*, DT40 TDP1 CPT 25.9µM* and TDP1 inh 0.0%.
`O=C(NCCCn1ccnc1)c1noc2c1CCCC2` gave TDP1 cell noCPT inconclusive, IL1B secr inh 0.0, DT40 TDP1 CPT -20.2%, CtBP-E1A inh 3.2, Six1-Eya2 blk 0.0 and TDP1 inh 8.8%.
COc1ccc(-c2ccc(SCc3ccccn3)nn2)cc1OC was read as TDP1 cell noCPT inconclusive, IL1B secr inh -55.7*, DT40 TDP1 CPT 13µM*, CtBP-E1A inh -1.2, Six1-Eya2 blk inconclusive and TDP1 inh 0.0%.
Cc1cccc(COc2ccc(/C(O)=C3\C(=O)C(=O)N(CCN(C)C)C3c3ccncc3)cc2)c1 (stereo unspecified) was read as TDP1 cell noCPT 0.2%, IL1B secr inh 11.9, DT40 TDP1 CPT 0.1%, CtBP-E1A inh -1.4, Six1-Eya2 blk 5.0 and TDP1 inh 2.0%.
`C[C@H](c1ccccc1)N1C[C@@H](COCc2ccccc2)Oc2cc(N3CCC[C@@H]3CO)ccc2S1(=O)=O` gave TDP1 cell noCPT 20.6µM*, IL1B secr inh -22.4, DT40 TDP1 CPT inconclusive, CtBP-E1A inh -16.4 and Six1-Eya2 blk 3.3.
`CCOC(=O)c1c(-c2ccccc2)oc2ccc(NS(=O)(=O)c3ccccc3)cc12` gave TDP1 cell noCPT -29.3% and DT40 TDP1 CPT inconclusive.
Cc1cc(C)c(CN2CCN(C(=O)Cn3ccc(N)nc3=O)CC2)c(C)c1 was read as TDP1 cell noCPT -16.4%, IL1B secr inh 35.9, DT40 TDP1 CPT -13.1%, CtBP-E1A inh -11.2, Six1-Eya2 blk -3.4 and TDP1 inh 0.4%.
For Clc1ccc(-c2ccc(SCc3ccccn3)nn2)cc1 the results were TDP1 cell noCPT -17.9%, IL1B secr inh -7.1, DT40 TDP1 CPT inconclusive, CtBP-E1A inh -0.5, Six1-Eya2 blk -1.3 and TDP1 inh -2.0%.
Nc1ccc(N=Nc2ccccc2)c2cccnc12 was read as TDP1 cell noCPT -2.0%, IL1B secr inh -20.7, DT40 TDP1 CPT -1.7%, CtBP-E1A inh -72.7* and Six1-Eya2 blk -65.2*.
